The source made the active and inactive calls. Rule for the calls: active = hit-call score of the fitted dose curve at least 0.9, where 1 is the maximum; inactive = score below 0.9.
target: human Fms (CSFR) (CSF1R) Receptor Tyrosine Kinase, CSF1R (gene 1436) (UniProt P07333); test: ERF_FR_ENZ_hCSF1R: Eurofins (ERF) Enzymatic Radiometric [Km ATP] KinaseProfiler LeadHunter Assay for human Fms (CSFR) (CSF1R) Receptor Tyrosine Kinase
Method: ERF_FR_ENZ_hCSF1R is a biochemical, single-readout assay that uses extracted gene-proteins in a cell-free assay. Measurements were taken 0.25 hour after chemical dosing in a 96-well plate. See Fms (CSFR) Human RTK Kinase Enzymatic LANCE Assay [Km ATP], Cerep.ERF_FR_ENZ_hCSF1R is an assay component calculated from the ERF_FR_ENZ_hCSF1R assay. It is designed to measure enzyme activity using a type of enzyme reporter as detected by fluorescence intensity with LANCE technology.Data from the assay component ERF_FR_ENZ_hCSF1R was analyzed at the assay endpoint, ERF_FR_ENZ_hCSF1R, in the positive analysis fitting direction relative to DMSO as the negative control and baseline of activity. Using a type of enzyme reporter, loss-of-signal activity can be used to understand changes in enzymatic activity as they relate to gene CSF1R. To generalize the intended target to other relatable targets, this assay endpoint is annotated to the kinase intended target family, where the subfamily is receptor tyrosine kinase.
Fms (h) is incubated with 8 mM MOPS pH 7.0, 0.2 mM EDTA, 250 uM […], 10 mM MgAcetate and [g- 33P]-ATP (specific activity and concentration as required). The reaction is initiated by the addition of the Mg/ATP mix. After incubation for 40 minutes at room temperature, the reaction is stopped by the addition of phosphoric acid to a concentration of 0.5%. […]

Chain of human Fms (CSFR) (CSF1R) Receptor Tyrosine Kinase, CSF1R (gene 1436) (P07333 whole entry, looked up): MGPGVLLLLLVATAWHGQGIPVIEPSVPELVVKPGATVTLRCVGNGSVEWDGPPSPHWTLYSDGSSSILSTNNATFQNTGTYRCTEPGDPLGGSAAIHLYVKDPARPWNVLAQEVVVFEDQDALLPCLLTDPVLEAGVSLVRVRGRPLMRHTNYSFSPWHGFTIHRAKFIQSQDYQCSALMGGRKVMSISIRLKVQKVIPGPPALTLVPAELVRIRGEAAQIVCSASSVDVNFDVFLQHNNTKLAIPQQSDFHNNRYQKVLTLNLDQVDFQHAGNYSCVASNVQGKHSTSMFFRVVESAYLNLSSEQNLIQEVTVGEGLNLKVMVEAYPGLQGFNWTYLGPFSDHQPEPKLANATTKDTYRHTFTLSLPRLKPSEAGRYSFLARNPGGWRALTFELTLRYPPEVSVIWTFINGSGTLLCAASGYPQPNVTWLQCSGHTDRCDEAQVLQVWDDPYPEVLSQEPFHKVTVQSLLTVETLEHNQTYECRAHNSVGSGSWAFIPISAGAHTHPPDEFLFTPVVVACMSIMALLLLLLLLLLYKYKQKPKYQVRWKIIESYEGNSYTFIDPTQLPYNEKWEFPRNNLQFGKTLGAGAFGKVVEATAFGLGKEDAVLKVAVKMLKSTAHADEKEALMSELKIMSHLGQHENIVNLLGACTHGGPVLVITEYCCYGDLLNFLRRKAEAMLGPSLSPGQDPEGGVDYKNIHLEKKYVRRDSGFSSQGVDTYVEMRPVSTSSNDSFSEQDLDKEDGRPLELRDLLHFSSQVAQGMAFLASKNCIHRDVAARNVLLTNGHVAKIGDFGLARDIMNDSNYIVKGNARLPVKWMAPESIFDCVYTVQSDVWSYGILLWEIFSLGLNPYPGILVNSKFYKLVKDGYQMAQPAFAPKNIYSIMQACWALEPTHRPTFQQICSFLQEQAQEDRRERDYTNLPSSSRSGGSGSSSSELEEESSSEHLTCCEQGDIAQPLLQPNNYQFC

| Structure (SMILES) | outcome |
| --- | --- |
| O=C(/C=C/c1ccc(O)cc1)CC(=O)/C=C/c1ccc(O)cc1 | inactive |
